Measured values published in PubChem BioAssay (NCATS).
Unmarked numbers belong to inactive results. For some of these results: Measured potencies and affinities stand elsewhere. The source made the active and inactive calls. How the calls were made is not given here.

Conditions: Ebola virus entry assay, green fluorescence channel
Wherever efficacy is given: 0% is about no effect.

SMILES | efficacy [%]
CC(NCCC(c1ccccc1)c1ccccc1)c1ccccc1 (stereo unspecified) | -189
Oc1ccc(CCNCCCCCCNCCc2ccccc2)cc1O | 30.5
CN(C)CCCN1c2ccccc2Sc2ccccc21 | 62.9
O=C(N[C@H]1N=C(c2ccccc2F)c2cccc3c2N(CC3)C1=O)c1cc2ccccc2[nH]1 | -43.7
CCNC(=O)N1CCN(CCCC(c2ccc(F)cc2)c2ccc(F)cc2)CC1 | 111
CN1CCCC(CC2c3ccccc3Sc3ccccc32)C1 (stereo unspecified) | -153
O=C1OC2(c3ccccc31)c1cc(I)c(O)c(I)c1Oc1c2cc(I)c(O)c1I | 162
CN1CCC(=C2c3ccccc3CCc3cccnc32)CC1 | 39.6
O=C(c1ccc(F)cc1)C1CCN(CCn2c(=O)[nH]c3ccccc3c2=O)CC1 | 78.1
CCN(CC)CCOc1ccc(Cc2ccccc2)cc1 | 70.7
CSc1ccc(/C=C2/C(C)=C(CC(=O)O)c3cc(F)ccc32)cc1 | 33.8
CCCCCCCCCCOCC(O)CN (stereo unspecified) | -191
CCCCOc1ccc(C(=O)CCN2CCCCC2)cc1 | 94.7
O[C@@H](COc1cccc2ncccc12)CN1CCN(C2c3ccccc3[C@@H]3[C@H](c4ccccc42)C3(F)F)CC1 (stereo partly specified) | 34.8
O=C1[C@H]2CCCC[C@H]2C(=O)N1CCCCN1CCN(c2nsc3ccccc23)CC1 | 104
O=C(CCCN1CCC(O)(c2ccc(Br)cc2)CC1)c1ccc(F)cc1 | 36.8
COc1ccc(CCN2CCC(Nc3nc4ccccc4n3Cc3ccc(F)cc3)CC2)cc1 | -220
CCC(CN)=C(c1ccccc1)c1ccccc1 | 124
CCc1cccc(N(C)C(N)=Nc2cccc3ccccc23)c1 | 108

SMILES | efficacy [%]
CCCCCCCCCCCCCCNCCO | 123
C[C@@H]1C[C@H]2[C@@H]3C[C@H](F)C4=CC(=O)C(Cl)=C[C@]4(C)[C@@]3(F)[C@@H](O)C[C@]2(C)[C@@]1(O)C(=O)CO | 76
CN(C)c1ccc(C(=C2C=CC(=[N+](C)C)C=C2)c2ccc(N(C)C)cc2)cc1 | -158
Clc1ccc(CO/N=C(\Cn2ccnc2)c2ccc(Cl)cc2Cl)c(Cl)c1 | -155
CN(C)CCCSc1ccccc1NC(=O)/C=C/c1ccccc1 | 79.5
CN1CCC(Nc2ncc3ncnc(Nc4ccc(F)c(Cl)c4)c3n2)CC1 | 97.2
COC(=O)C1=C(C)NC(C)=C(C(=O)OCCN2CCN(C(c3ccccc3)c3ccccc3)CC2)C1c1cccc([N+](=O)[O-])c1 (stereo unspecified) | 60.1
CCN(CC)CCOC(=O)C(c1ccccc1)c1ccccc1 | 39
CCN(CC)Cc1nccn1-c1ccc([N+](=O)[O-])cc1C(=O)c1ccccc1Cl | 96.4
CCCCCCCCCCCCCCCC[N+](C)(C)CCN(Cc1ccc(OC)cc1)c1ncccn1 | -93.3
CC(CC(C#N)(c1ccccc1)c1ccccc1)N(C)C (stereo unspecified) | 77.3
CN1CCC(N(Cc2ccccc2)c2ccccc2)CC1 | 45.7
CC[C@H](O)C(C[C@H](C)N(C)C)(c1ccccc1)c1ccccc1 | 49.4
COc1ccc2[nH]cc(CCN(C(C)C)C(C)C)c2c1 | 45.7
c1ccc(OCc2ccc(CCCN3CCOCC3)cc2)cc1 | 89.3
CC(=O)O[C@]1(C(C)=O)CC[C@H]2[C@@H]3C=C(Cl)C4=CC(=O)CC[C@]4(C)[C@H]3CC[C@@]21C | 83.2
C=CCOC(Cn1ccnc1)c1ccc(Cl)cc1Cl (stereo unspecified) | 85
CCC(OC(C)=O)C(CC(C)NC)(c1ccccc1)c1ccccc1 (stereo unspecified) | -236
c1cc(CN2CCCCC2)cc(OCCCNc2nc3ccccc3s2)c1 | 69.1

Conditions: Ebola virus entry assay, blue channel fluorescence

SMILES | AC50 | outcome
CC(NCCC(c1ccccc1)c1ccccc1)c1ccccc1 (stereo unspecified) | 2 µM (active) | –
Oc1ccc(CCNCCCCCCNCCc2ccccc2)cc1O | 1.12 µM (active) | –
CN(C)CCCN1c2ccccc2Sc2ccccc21 | 5.62 µM (active) | –
O=C(N[C@H]1N=C(c2ccccc2F)c2cccc3c2N(CC3)C1=O)c1cc2ccccc2[nH]1 | 17.8 µM (active) | –
CCNC(=O)N1CCN(CCCC(c2ccc(F)cc2)c2ccc(F)cc2)CC1 | 12.6 µM (active) | –
CN1CCCC(CC2c3ccccc3Sc3ccccc32)C1 (stereo unspecified) | 5.62 µM (active) | –
O=C1OC2(c3ccccc31)c1cc(I)c(O)c(I)c1Oc1c2cc(I)c(O)c1I | – | inactive
CN1CCC(=C2c3ccccc3CCc3cccnc32)CC1 | 22.4 µM (active) | –
O=C(c1ccc(F)cc1)C1CCN(CCn2c(=O)[nH]c3ccccc3c2=O)CC1 | 28.2 µM (active) | –
CCN(CC)CCOc1ccc(Cc2ccccc2)cc1 | 7.94 µM (active) | –
CSc1ccc(/C=C2/C(C)=C(CC(=O)O)c3cc(F)ccc32)cc1 | – | inactive
CCCCCCCCCCOCC(O)CN (stereo unspecified) | 4.47 µM (active) | –
CCCCOc1ccc(C(=O)CCN2CCCCC2)cc1 | 25.1 µM (active) | –
O[C@@H](COc1cccc2ncccc12)CN1CCN(C2c3ccccc3[C@@H]3[C@H](c4ccccc42)C3(F)F)CC1 (stereo partly specified) | 10 µM (active) | –
O=C1[C@H]2CCCC[C@H]2C(=O)N1CCCCN1CCN(c2nsc3ccccc23)CC1 | 20 µM (active) | –
O=C(CCCN1CCC(O)(c2ccc(Br)cc2)CC1)c1ccc(F)cc1 | 7.94 µM (active) | –
COc1ccc(CCN2CCC(Nc3nc4ccccc4n3Cc3ccc(F)cc3)CC2)cc1 | 5.01 µM (active) | –
CCC(CN)=C(c1ccccc1)c1ccccc1 | 17.8 µM (active) | –
CCc1cccc(N(C)C(N)=Nc2cccc3ccccc23)c1 | 20 µM (active) | –

SMILES | AC50 | outcome
CCCCCCCCCCCCCCNCCO | 15.8 µM (active) | –
C[C@@H]1C[C@H]2[C@@H]3C[C@H](F)C4=CC(=O)C(Cl)=C[C@]4(C)[C@@]3(F)[C@@H](O)C[C@]2(C)[C@@]1(O)C(=O)CO | 39.8 µM (active) | –
CN(C)c1ccc(C(=C2C=CC(=[N+](C)C)C=C2)c2ccc(N(C)C)cc2)cc1 | 5.01 µM (active) | –
Clc1ccc(CO/N=C(\Cn2ccnc2)c2ccc(Cl)cc2Cl)c(Cl)c1 | 28.2 µM (active) | –
CN(C)CCCSc1ccccc1NC(=O)/C=C/c1ccccc1 | 15.8 µM (active) | –
CN1CCC(Nc2ncc3ncnc(Nc4ccc(F)c(Cl)c4)c3n2)CC1 | – | inactive
COC(=O)C1=C(C)NC(C)=C(C(=O)OCCN2CCN(C(c3ccccc3)c3ccccc3)CC2)C1c1cccc([N+](=O)[O-])c1 (stereo unspecified) | 15.8 µM (active) | –
CCN(CC)CCOC(=O)C(c1ccccc1)c1ccccc1 | 20 µM (active) | –
CCN(CC)Cc1nccn1-c1ccc([N+](=O)[O-])cc1C(=O)c1ccccc1Cl | 39.8 µM (active) | –
CCCCCCCCCCCCCCCC[N+](C)(C)CCN(Cc1ccc(OC)cc1)c1ncccn1 | 39.8 µM (active) | –
CC(CC(C#N)(c1ccccc1)c1ccccc1)N(C)C (stereo unspecified) | 15.8 µM (active) | –
CN1CCC(N(Cc2ccccc2)c2ccccc2)CC1 | 7.08 µM (active) | –
CC[C@H](O)C(C[C@H](C)N(C)C)(c1ccccc1)c1ccccc1 | 11.2 µM (active) | –
COc1ccc2[nH]cc(CCN(C(C)C)C(C)C)c2c1 | 39.8 µM (active) | –
c1ccc(OCc2ccc(CCCN3CCOCC3)cc2)cc1 | 22.4 µM (active) | –
CC(=O)O[C@]1(C(C)=O)CC[C@H]2[C@@H]3C=C(Cl)C4=CC(=O)CC[C@]4(C)[C@H]3CC[C@@]21C | 28.2 µM (active) | –
C=CCOC(Cn1ccnc1)c1ccc(Cl)cc1Cl (stereo unspecified) | 39.8 µM (active) | –
CCC(OC(C)=O)C(CC(C)NC)(c1ccccc1)c1ccccc1 (stereo unspecified) | 3.98 µM (active) | –
c1cc(CN2CCCCC2)cc(OCCCNc2nc3ccccc3s2)c1 | 12.6 µM (active) | –
